# Values joined by “and” are separate entries in the source; they are usually repeats but may differ in a detail not shown here. Equal values may be shown once. This is part of a sample that, as a whole, favours compounds with a hit. Of some 83,000 tested, about 20% had one in any assay.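 Testing used 96-well plates and a 48-hour single-concentration exposure. Example: -40 means 40% of the starting cells died.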 Values without a mark were called inactive. Active and inactive are the calls of the source.
# System: MDA-MB-468 breast
# Test: NCI-60 one-dose screen, 48 h (100 = growth as untreated, 0 = no growth, -100 = all killed)
# Settings: 10 µM unless noted
# Experimental: Growth inhibition of the MDA-MB-468 human Breast tumor cell line is measured as a screen for anti-cancer activity. Cells are grown in 96 well plates and exposed to the test compound for 48 hours. Compounds are tested at a single concentration, which is 10^-5 M for most compounds. The reported endpoint is percent growth (GI% or GIPRCNT), where numbers from 0 - 100% represent growth inhibition, and numbers from -100% - 0 represent cell death. For example, a value of 40 represents 60% growth inhibition. A value of 0 means no net growth occurred over the course of the experiment. A value of -40 indicates 40% of cells at the beginning of the experiment died by the end of the experiment. A value of -100 means all cells are dead at the end of the experiment.
# NCI-60 Human Tumor Cell Lines Screen was performed using the standard one-dose NCI protocol, which is described in more detail at https://dtp.cancer.gov/discovery_development/nci-60/default.htm.
# Compounds with GIPRCNT values below 10 were considered active. Activity score was based on GIPRCNT using the following formula: […]
# Score is 0 for GIPRCNT values of 100 or above, 50 for GIPRCNT values of 0, and 100 for GIPRCNT values of -100.
row,SMILES,growth
1,COc1ccc2c(c1)C1(C)CCN(C)CC(C1)C2O (stereo not given),101%
2,O=[N+]([O-])c1cc([N+](=O)[O-])c(Cl)cc1Cl,-73.8% (active)
3,O=C(CCc1ccco1)NC1CCN(CC2(c3ccc(Cl)cc3)CCC2)CC1,-11.5% (active)
4,CCCCCSC1C2C(=O)C(Br)=CC13CCNc1c(O)c4c5c(c13)=[N+]2CCC=5C=N4 (stereo not given),-30.5% (active)
5,O=C(CC1(O)C(=O)N(Cc2ccccc2)c2ccc(Cl)cc21)c1ccc(C(=O)NCC2CCC3(CC2)OOC2(CCCCC2)OO3)cc1 (stereo not given),6.64% (active)
6,COc1ccc(-n2c(C)nc3cc(OC)c(OC)cc3c2=O)cc1OC,114%
7,O=C(/C=C/c1ccc(F)cc1)c1nc2ccccc2n1Cc1ccc(Br)cc1,-90.8% (active)
8,O=C(O)c1cc(Cc2ccc(O)c(C(=O)O)c2)ccc1O (tested in a mixture with another compound),-46.8% (active)
9,CN1CCN(C(=O)COc2ccc(/C=C3\CC4C5CC=C6CC(Cl)CCC6(C)C5CCC4(C)C3=O)cc2)CC1 (stereo not given),66.6%
10,CCC(C)(C)O,104%
11,O=C1c2ccccc2C(=O)N1[N+](=O)[O-],89.2%
12,O=C(C(=O)N1CCCC1)c1cn(CCCCCn2cc(C(=O)C(=O)N3CCCC3)c3ccccc32)c2ccccc12,91%
13,COc1cc(/C=N/C2=C(C#N)C(c3ccco3)c3c(c4cc(C)ccc4oc3=O)O2)cc(OC)c1OC (stereo not given),109%
14,CCCC(C)C1(CC)C(=O)NC(=O)N(C)C1=O (stereo not given),94.2%
15,O=C1N[C@@H]2[C@@H](O)[C@@H](O)[C@H](O)C[C@H]2c2cc3c(c(O)c21)OCO3,-45.8% (active)
16,O=C(O)C1C(C(=O)O)C2(Cl)C(Cl)=C(Cl)C1(Cl)C2(Cl)Cl (stereo not given),105% and 113%
17,C[C@]12CCc3nc(Nc4ccccc4F)sc3C1=CC[C@@H]1[C@@H]2CC[C@]2(C)C(=O)CC[C@@H]12,23.7%
18,CSc1cc(/C=C(\C)[C@@H]2C[C@@H]3O[C@]3(C)CCC[C@H](C)[C@H](O)[C@@H](C)C(=O)C(C)(C)[C@@H](O)CC(=O)O2)n(CCNC(=O)OC(C)(C)C)n1,66%
19,COc1cc2c(c(OC)c1OC)-c1ccc(O)cc1[C@@H](NC(C)=O)CC2,-20.9% (active) and -7.5% (active)
20,CC(=O)OC[C@]1(C)C=C2C(=O)[C@](C)(O)C3(CC3)C(C)=C2[C@H]1OC(=O)N(C)CCN(C)C(=O)OC(C)(C)C,-62.5% (active)

row,SMILES,growth
1,Cc1ccc(C(=O)OC(C(=O)O)C(OC(=O)c2ccc(C)cc2)C(=O)O)cc1 (stereo not given) (tested in a mixture with another compound),-12.2% (active)
2,CC1=C2C(=O)[C@H]3[C@@H](CC=C4C[C@@H](O)CC[C@@]43C)[C@@H]2CC[C@]12O[C@@H]1C[C@H](C)CN[C@H]1[C@H]2C,85.6%
3,CC1(C)CC(=O)CC(C)(C)N1N=O,124%
4,O=C([Se]C1C=CCCC1)c1ccc(C(=O)[Se]C2C=CCCC2)s1 (stereo not given),-95.7% (active)
5,O=C(Nc1ccc([N+](=O)[O-])cc1)C(Cl)(Cl)Cl,96.5%
6,CC1(C)N=C(N)N=C(N)N1c1ccc(CCCCc2ccc(Cl)cc2S(=O)(=O)F)c(Cl)c1,-22.1% (active)
7,O=C1CC2(CC3(Cl)C(Cl)=C(Cl)C2(Cl)C3(Cl)Cl)C(=O)O1 (stereo not given),105%
8,CC1(C)CN=C(NN=C(/C=C/c2ccc(C(F)(F)F)cc2)/C=C/c2ccc(C(F)(F)F)cc2)NC1,-84% (active)
9,COc1cc2c(cc1OC)C13CCN4CC5=CCOC6CC(=O)N2C1C6C5CC43 (stereo not given),116% and 108%
10,CCCC[C@H](NC(=O)[C@H]1CCCCN1C)C(=O)N(C)[C@H](C[C@@H](OC(C)=O)c1nc(C(=O)N[C@@H](Cc2ccccc2)C[C@H](C)C(=O)OCC)cs1)C(C)C,31.2%
11,CCOP(=O)(Cc1ccc(C#N)cc1)OCC,108%
12,N#CC(C#N)=Cc1cccc(F)c1,109%
13,CC[C@H](C)[C@H](NC(=O)[C@H]1CCCCN1C)C(=O)N(C)[C@H](C[C@@H](OC(C)=O)c1nc(C(=O)NC23CC(C(=O)OC)(C2)C3)cs1)C(C)C,4.52% (active)
14,COC(=O)[C@H](Cc1ccccc1)NNC(=O)c1csc([C@@H](C[C@H](C(C)C)N(C)C(=O)[C@@H](NC(=O)[C@H]2CCCCN2C)C2CC2)OC(C)=O)n1,-11.2% (active)
15,COc1ccccc1[As]=[As]c1ccccc1OC (stereo not given),-94.8% (active)
16,CC(Oc1ccc(-c2ccccc2)cc1)C(=O)O (stereo not given),94.4%
17,C[N+]12CN3CN(CN(C3)C1)C2,119%
18,C=COC(=O)CCN1CC1,108%
19,CCN1C(=O)C(=C/C=C/c2ccccc2)C(=O)N(CC)C1=O,93.1%
20,NC(=O)OCC(CO)(c1ccccc1)c1ccccc1,93.8%
